Inconclusive results are not listed. The source made the active and inactive calls. Unless noted, calls come from the whole dose curve; as a rule, active = well fitted curve in the direction sought with a large enough effect; inconclusive = small, poorly fitted or top-dose-only effect, or another doubt; inactive = no such curve, though single readings can be large; an effect the other way counts as inactive or inconclusive.
Experiments:
[1] = qHTS to identify inhibitors of the type 1 interferon - major histocompatibility complex class I in skeletal muscle: primary screen against the NCATS Pharmaceutical Collection (AID 1347407);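 note: luminescence of HiBiT knocked into endogenous HLA-B as interferon-induced MHC class I level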
In short: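 A qHTS format is used: 8-point, 1:5 compound series with 46 uM top final concentration, applied alongside 4 ng/ml IFN-beta to HLA-B*08:01-HiBiT knock-in myoblasts. Luminescence is measured after 24 h treatment.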

[2] = target: Protein phosphatase 1D (Homo sapiens) (UniProt O15297); assay: RapidFire Mass Spectrometry qHTS Assay for Modulators of WT P53-Induced Phosphatase 1 (WIP1) (AID 1347424);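 note: amount of dephosphorylated VEPPL-S-QETFS peptide product formed by WIP1; series mostly up to about 63 µM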
In short: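 WIP1 (10 nM final) was preincubated 1 h at room temperature with compounds in Tris-HCl pH 7.5, 30 mM MgCl2, TCEP, EGTA, BSA; 2 uM VEPPL-pS-QETFS phosphopeptide was added for 5 min, quenched with formic acid, and dephosphorylated product quantified by RapidFire MS.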

[3] = target: Protein phosphatase 1D (Homo sapiens) (UniProt O15297); assay: Rhodamine-PBP qHTS Assay for Modulators of WT P53-Induced Phosphatase 1 (WIP1) (AID 1347425)
In short: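 The read-out is the change in Rhodamine-PBP fluorescence (f1 - f0, ex 525/em 598 nm) as Pi is released, read each minute for 11 min. Final reaction: 5 nM WIP1, 10 uM phosphopeptide VEPPL-pS-QETFS, 10 uM Rh-PBP, 50 mM Tris-HCl pH 7.5, 30 mM MgCl2. Compound was preincubated with enzyme for 1 hour at room temperature.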

[4] = Primary qHTS for Huh7 cytotoxicity: counterscreen for inhibitors of MERS-S pseudotyped particle cell entry (AID 1479147; calls by dose curve)
[5] = Primary qHTS for inhibitors of MERS-S pseudo-typed particle cell entry (AID 1479149; calls by dose curve; note: nearly all actives have a fitted effect of over 60% in size)
[6] = Primary qHTS for Vero E6 cytotoxicity: counterscreen for inhibitors of SARS-S pseudo-typed particle cell entry (AID 1479150; calls by dose curve)
[7] = Primary qHTS for inhibitors of SARS-S pseudo-typed particle cell entry (AID 1479145; calls by dose curve; note: nearly all actives have a fitted effect of over 45% in size)
[8] = Validation qHTS assay for inhibitors of Activation Induced Cytidine Deaminase (AID): UDG Counterscreen signal (AID 1347427)
In short: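 Counterscreen read of UDG activity (2 U/mL, 4/3x) in the FRET deamination format with AID (1 uM, 4/3x), DJC20/DJC23 substrates (250 nM, 4x), 4 h at room temperature. NaOH stop, fluorescence at 560 ex/665 em.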

Measured: Potency

Sequence of Protein phosphatase 1D (Homo sapiens) (O15297 whole entry, looked up): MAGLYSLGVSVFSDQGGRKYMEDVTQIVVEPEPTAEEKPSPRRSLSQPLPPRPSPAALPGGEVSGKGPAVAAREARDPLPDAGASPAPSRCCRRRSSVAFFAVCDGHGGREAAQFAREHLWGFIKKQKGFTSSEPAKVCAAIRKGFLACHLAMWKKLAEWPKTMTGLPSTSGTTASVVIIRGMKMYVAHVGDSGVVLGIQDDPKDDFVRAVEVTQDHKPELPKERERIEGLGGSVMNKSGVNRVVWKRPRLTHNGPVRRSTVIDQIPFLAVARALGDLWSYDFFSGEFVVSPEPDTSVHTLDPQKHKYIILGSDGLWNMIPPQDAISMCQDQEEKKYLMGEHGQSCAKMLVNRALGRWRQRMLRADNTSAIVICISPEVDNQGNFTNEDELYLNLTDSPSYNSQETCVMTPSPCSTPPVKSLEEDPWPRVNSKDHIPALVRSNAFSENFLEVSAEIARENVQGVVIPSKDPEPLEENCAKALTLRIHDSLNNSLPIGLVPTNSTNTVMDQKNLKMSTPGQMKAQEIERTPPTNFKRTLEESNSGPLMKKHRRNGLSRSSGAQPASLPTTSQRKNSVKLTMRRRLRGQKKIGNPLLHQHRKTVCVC

CC(C)NC(C)C
inactive: [1] | [2] | [3] | [4] | [5] | [6]

NC(=O)c1cc([N+](=O)[O-])cc([N+](=O)[O-])c1
inactive: [1] | [2] | [3] | [7] | [4] | [5] | [6]

C[C@]12CC[C@@H]3c4ccc(OC(=O)N(CCCl)CCCl)cc4CC[C@H]3[C@@H]1CC[C@@H]2O
inactive: [1] | [2] | [3] | [7] | [4] | [5] | [6]

COP(=S)(OC)Oc1ccc(S(=O)(=O)N(C)C)cc1
inactive: [1] | [2] | [3] | [7] | [4] | [5] | [6]

CCCCC/C=C\C/C=C\C/C=C\C/C=C\CCCC(=O)NCC(=O)O
inactive: [1] | [2] | [3] | [8]

CCc1cc2c(s1)-n1c(C)nnc1CN=C2c1ccccc1Cl
inactive: [1] | [2] | [3] | [7] | [4] | [5] | [6]

COP(=S)(OC)Oc1ccc(SC)c(C)c1
inactive: [1] | [2] | [3] | [7] | [4] | [5] | [6]

COC1CC(=C(c2cccs2)c2cccs2)C[N+](C)(C)C1 (configuration not stated)
inactive: [1] | [2] | [3] | [7] | [4] | [5] | [6]

O=c1[nH]c2ccccc2n1C1CCNCC1
inactive: [1] | [2] | [3]

O=[N+]([O-])O[C@H]1CO[C@H]2[C@@H]1OC[C@H]2O[N+](=O)[O-]
inactive: [1] | [2] | [3] | [7] | [4] | [5] | [6]

COc1cccc(C(=O)CCN[C@@H](C)[C@H](O)c2ccccc2)c1
inactive: [1] | [2] | [3] | [4] | [5] | [6]

CCN[C@@H](C)Cc1cccc(C(F)(F)F)c1
inactive: [1] | [2] | [3]

CC(C)(C)NCC(O)c1cc(Cl)c(N)c(C(F)(F)F)c1 (configuration not stated)
inactive: [1] | [2] | [3] | [7] | [4] | [5] | [6]

Clc1ccc(C(c2ccc(Cl)cc2)C(Cl)(Cl)Cl)cc1
inactive: [1] | [2] | [3] | [7] | [4] | [5] | [6]

CN1CCC(O)(c2ccc(F)cc2)C(C(=O)c2ccc(F)cc2)C1 (configuration not stated)
inactive: [1] | [2] | [3]

Nc1ccc([As](=O)(O)O)cc1
inactive: [1] | [2] | [3] | [7] | [4] | [5] | [6]

Oc1ccc(Cl)cc1
inactive: [1] | [2] | [3] | [7] | [4] | [5] | [6]

NC1=NC(=O)C(c2ccccc2)O1 (configuration not stated)
inactive: [1] | [2] | [3]

O=C1c2ccccc2C(=O)c2ccccc21
inactive: [1] | [2] | [3] | [7] | [4] | [5] | [6]

CCC(CC)(CNC(=O)CCCO)c1cccc(OC)c1
inactive: [1] | [2] | [3] | [4] | [5]

C[C@H]1[C@@H]2Cc3ccc(O)cc3[C@@]1(C)CCN2C
inactive: [1] | [2] | [3]

Nc1ccccc1
inactive: [1] | [2] | [3] | [7] | [4] | [5] | [6]

c1ccc(N2CCNCC2)cc1
inactive: [1] | [2] | [3]

C=CCC1(C(C)CC)C(=O)NC(=O)NC1=O (configuration not stated)
inactive: [1] | [2] | [3] | [7] | [4] | [5] | [6]

C[C@@H]1CC2=CC(=O)CC[C@@H]2[C@H]2CC[C@@]3(C)[C@@H](CC[C@]3(C)O)[C@@H]21
inactive: [1] | [2] | [3] | [4] | [6]

COc1c2c(cc3c1OCO3)CCN(C)C2
inactive: [1] | [2] | [3] | [7] | [4] | [5] | [6]

CNC(C)(C)Cc1ccccc1
inactive: [1] | [2] | [3] | [7] | [4] | [5] | [6]

CCN(CC)CCc1c[nH]c2ccccc12
inactive: [1] | [2] | [3]

CCC(C)C(C)(COC(N)=O)COC(N)=O (configuration not stated)
inactive: [1] | [2] | [3] | [7] | [4] | [5] | [6]

CN1C(=O)NC(=O)C(C)(C2=CCCCC2)C1=O (configuration not stated)
inactive: [1] | [2] | [3] | [4] | [5] | [6]
